Screening data: PubChem, National Center for Advancing Translational Sciences (NCATS)
PINK1 expr mod: PINK1 expression modulation; PINK1 immunofluorescence, high-content cytometry, 24 h; Potency, µM (series often up to 76.6 µM), without a hit: at the top dose activation (PINK1 increase), actives largely listed as activators; 410,000 compounds, 0.2% hits; AID 624263; active = well fitted activation curve with a large enough effect; inconclusive = small, poorly fitted or top-dose-only effect; cell line not stated here; also: % of control where 0% means no effect; nearly all actives have a fitted effect of over 65% in size
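Decision-based qHTS: stable cells, 24 h exposure to five compound concentrations, CCCP as control. Fixed cells stained for PINK1 plus nuclear, mitochondrial and cell markers, cytometer read.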
MCF10A rerep: DNA re-replication induction in MCF 10a cells. MCF 10A DNA re-replication, Hoechst nuclear intensity, 48 h. AID 624296. 350,000 compounds, 2.9% hits. Potency, µM (series often up to 46.1 µM), for inactives: at the highest dose activity, positive = re-replication, usual class: activators; also: % of control where 0% means no effect; nearly all actives have a fitted effect of over 50% in size
KB-V1 cytotox: KB-V1 MDR subline cytotoxicity; KB-V1 MDR cells viability, CellTiter-Glo, 72 h; Potency, µM (top dose mostly 46.1 µM), hits mostly cytotoxic; 400,000 compounds, 3.4% hits; also: % is scaled to controls: 0 for no effect and ±100 for the full control effect; nearly all actives have a fitted effect of over 60% in size
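Luminescent ATP read-out (CellTiter-Glo, 10 min) measures survival of drug-selected KB-V1 MDR cells after 72 h, 37 degrees C compound exposure. Medium: phenol-red-free DMEM, 10% FBS. Values from fitted concentration-response curves.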
KB-3-1 tox: KB-3-1 parental cell cytotoxicity; 400,000 compounds, 1.4% hits; Potency, µM (series often up to 46.1 µM), actives largely listed as cytotoxic; KB-3-1 viability, CellTiter-Glo ATP luminescence, 72 h; also: % is scaled to controls: 0 for no effect and ±100 for the full control effect; nearly all actives have a fitted effect of over 60% in size
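Cytotoxicity in the drug-sensitive parental line KB-3-1 was scored as loss of CellTiter-Glo luminescence following 72 h incubation with compound. Values come from curve fitting of normalized concentration-response data.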
12-LOX inh: blocks human arachidonate 12S-lipoxygenase. P18054. purified 12hLO, xylenol orange hydroperoxide absorbance. Potency, µM (series often up to 108 µM), for the others: at the top dose activity change, negative = inhibition, actives largely listed as inhibitors. 580,000 compounds, 1.1% hits; also: % is scaled to controls: 0 for no effect and ±100 for the full control effect
Target sequence (P18054 whole entry, looked up): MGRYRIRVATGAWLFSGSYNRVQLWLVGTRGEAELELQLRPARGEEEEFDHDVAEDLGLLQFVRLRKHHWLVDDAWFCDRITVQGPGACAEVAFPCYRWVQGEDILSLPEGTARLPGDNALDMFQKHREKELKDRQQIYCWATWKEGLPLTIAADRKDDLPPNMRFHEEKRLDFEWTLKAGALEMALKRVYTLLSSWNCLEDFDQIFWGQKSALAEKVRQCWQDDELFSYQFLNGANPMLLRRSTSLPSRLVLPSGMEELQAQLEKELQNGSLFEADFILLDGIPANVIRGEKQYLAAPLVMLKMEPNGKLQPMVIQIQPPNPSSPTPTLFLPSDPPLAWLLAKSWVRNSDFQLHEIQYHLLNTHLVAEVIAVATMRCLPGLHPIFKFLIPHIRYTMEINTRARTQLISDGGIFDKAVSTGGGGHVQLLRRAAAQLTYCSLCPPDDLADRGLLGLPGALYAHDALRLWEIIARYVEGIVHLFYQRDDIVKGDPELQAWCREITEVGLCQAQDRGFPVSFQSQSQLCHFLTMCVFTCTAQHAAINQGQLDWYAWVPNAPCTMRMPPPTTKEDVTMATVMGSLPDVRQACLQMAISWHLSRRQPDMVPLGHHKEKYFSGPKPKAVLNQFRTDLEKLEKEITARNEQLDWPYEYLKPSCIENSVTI
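Purified human 12hLO (150 nM final) in 25 mM Hepes, 0.01% Triton X-100, pH 7.0 was preincubated 15 min at room temperature with compound. Then 40 uM arachidonic acid was added, 30 min. Hydroperoxide was read by Fe-XO absorbance ratio 573/405 nm.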
SW480 rereplic: inducers of DNA re-replication in SW480 colon cancer cells; SW480 DNA re-replication, Hoechst DNA content imaging, 48 h; Potency, µM (doses to about 46.1 µM), inactives show top-dose re-replication activation, hits mostly activators; 340,000 compounds, 1.8% hits; AID 624297; also: % of control where 0% means no effect; nearly all actives have a fitted effect of over 55% in size
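SW480 cells exposed to compounds for 48 hr at 37 C, 5% CO2, then Hoechst-stained 40 min. Nuclear DNA content imaged by fluorescence scanning (405 nm excitation, 500-530 nm emission); re-replication scored as increased high-intensity nuclei.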
* hit, by the source's call; i = inactive; ? = inconclusive; . = not tested or not shown; ! = a repeat was not active; [ ] = remark or other dose. In the library only some 5.8% were active in any assay of this set; here they are far more common. Unless noted, calls follow the shape of the dose curve; as a rule, active = well fitted curve in the direction sought with a large enough effect; inconclusive = small, poorly fitted or top-dose-only effect, or another doubt; inactive = no such curve, though single readings can be large; an effect the other way counts as inactive or inconclusive. Potency is read from the fitted curve at half-maximal effect.

SMILES	PINK1 expr mod	MCF10A rerep	KB-V1 cytotox	KB-3-1 tox	12-LOX inh	SW480 rereplic
CN(C)C(=O)c1ccc(NC(=O)COc2ccccc2-c2ccccc2)cc1	.	.	.	.	5%	.
CCCCNC(=O)C1(C)CCCCN1Cc1ccc(OCc2ccccc2)cc1 (stereo unspecified)	?	.	15µM*	?	-2%	.
Cc1ccc(S(=O)(=O)N2[C@@H](c3ccc(Br)cc3)C(C(=O)O)=CC[C@H]2c2ccc(C(C)C)cc2)cc1	0%	36%	i	i	35µM*	-5%
O=C(N/N=C/c1ccc(Cl)cc1Cl)c1n[nH]c2c1CCCC2	3%	?	?	5.2µM*	13%	?
O=C(CCc1ccc(S(=O)(=O)NCCc2ccccc2)cc1)Nc1ccc2c(c1)OCCO2	-1%	?	21µM*	i	-9%	?
CC(=O)CCc1oc2ccc(C)cc2c1-c1ccc(C)o1	4%	6%	i	i	?	-2%
CCOc1ccc(C(=O)/C=C/c2cc(OC)c(OC)c(OC)c2)cc1	-2%	?	?	?	-3%	?
CCOC(=O)c1oc2cc(OS(C)(=O)=O)ccc2c(=O)c1-c1ccc(OC)c(OC)c1	.	.	.	.	-16%	.
N=C1S/C(=C\c2cccc3ccccc23)C(=O)N1c1ccc(F)cc1	-1%	?	7.3µM*	7.3µM*	-10%	18µM*
CCOC(=O)c1[nH]c2cc(OC)c(OC)cc2c1NC(=O)CCN1CCC(C(N)=O)CC1	.	.	.	.	9%	.
COc1ccc(/C=c2\s/c(=C\C(=O)C(C)(C)C)[nH]c2=O)cc1O	1%	?	i	i	?	9%
CC(C(=O)N1CCCCC1)N1CCN(S(=O)(=O)c2ccc(Cl)cc2)CC1 (stereo unspecified)	-1%	?	i	i	1µM*	-10%
O=C(/C=C/c1ccco1)Nc1ccc2nn(-c3ccccc3)nc2c1	?	7.3µM*	i	i	?	3%
Cn1cc(C(=O)N/N=C/C=C/c2ccccc2)ccc1=O	2%	-4%	i	i	9%	0%
CC1=C(C)/C(=N/OC(=O)c2cccc([N+](=O)[O-])c2)C=CC1=O	-5%	8.2µM*	i	i	.	8.2µM*
O=C(NCc1cccnc1)c1ccccc1[N+](=O)[O-]	0%	3%	i	i	23%	-1%
CN(C)c1cccc(C(=O)N2CCC(OCCOc3ccc(F)cc3)CC2)c1	.	.	.	.	63%	.
O=C1CCN2C=Nc3cccc4ccc1c2c34	-1%	13%	12µM*	?	0%[57.4 µM]	20%
COC(=O)C1CSC(C)(C)C(=O)N1 (stereo unspecified)	1%	0.92µM*	i	i	-2%	-41%
Cc1nc2sc(C(=O)c3ccccc3)c(N)c2c(C)c1C	6%	-2%[9.22 µM]	?	i	0%	1%
Cc1nc2cccnc2n1CC1CCCN(S(=O)(=O)Cc2ccc(Cl)cc2)C1 (stereo unspecified)	.	.	.	.	-9%	.
Cc1ccc(-c2cc3onc(-c4ccccc4)c3c(=O)n2C)cc1	0%	-17%	?	?	0%	-11%
Cc1noc(C)c1COc1ccccc1C(=O)NCCc1ccc(Cl)cc1	2%	11%	?	i	?	-1%
COc1ccc2cc(C(C)C(=O)N3CCC(C)CC3)ccc2c1 (stereo unspecified)	1%	?	?	21µM*	-9%	?
CCCSc1nnc(NC(=O)Nc2ccc(F)cc2)s1	14µM*	?	?	26µM*	0%	5%
SMILES	PINK1 expr mod	MCF10A rerep	KB-V1 cytotox	KB-3-1 tox	12-LOX inh	SW480 rereplic
CCC(=O)N1CCc2cc(S(=O)(=O)NC(CC(C)C)C(=O)N3CCc4ccccc43)ccc21 (stereo unspecified)	1%[38.3 µM]	7%	13µM*	i	0%	?
Cc1noc(C)c1CSc1nc2ccccc2s1	0%	27%	i	i	?	-3%
COc1ccc(Cc2ccc(OC)c(N)c2)cc1N	1%[38.3 µM]	?	i	i	17%	?
CCOc1cc(/C=C2\SC(=N)N(c3nccs3)C2=O)ccc1OCCN1CCOCC1	-1%	8%	7.3µM*	i	-11%	?
COc1ccc(NS(=O)(=O)c2cc(C)ccc2NC(=O)c2cc(C)oc2C)cc1	5%	0.65µM*	0.26µM*	0.041µM*	?	0.73µM*
CCOc1cccc(C2C(C(=O)c3ccco3)=C(O)C(=O)N2c2nnc(C)s2)c1 (stereo unspecified)	2%	-5%	i	i	?	5.8µM*
Cc1ccc(N2C(=O)CN(Cc3sccc3C)C2=S)cc1C	13%	?	16µM*	?	19%	0%
COc1ccccc1N1CCN(S(=O)(=O)c2ccc(NC(C)=O)cc2)CC1	4%	3%	i	i	13%	1%
CC(NCc1ccc(S(N)(=O)=O)cc1)C(=O)N1CCc2ccccc21 (stereo unspecified)	0%	0%	i	i	7%	1%
Cc1ccc(-c2nn(-c3ccccc3)cc2C(=O)N2CCN(c3ccccn3)CC2)cc1	1%	-1%[9.22 µM]	?	?	-5%	?
Cc1ccc2nc(N3C(=O)C(O)=C(C(=O)c4ccco4)C3c3cccs3)sc2c1 (stereo unspecified)	-2%[38.3 µM]	21µM*	13µM*	i	18µM*	?
O=C(CCc1ccccc1)NNC(=S)NC(=O)c1ccccc1	-3%[38.3 µM]	3.3µM*	?	i	?	3.7µM*
C/C(=N\NC(=O)c1ccccc1-n1cccc1)c1ccccn1	1%	.	i	10µM*	2%	.
Cc1cccc(NC(=O)C2CCN(c3nc4ccccc4o3)CC2)c1C	.	.	.	.	-17%	.
O=C(CSc1nc2ccccc2s1)Nc1ccc(F)c(F)c1	.	.	.	.	35µM*	.
COc1ccccc1CCNC(=O)c1ccc(NC(=O)CC2SC(N3CCCC3)=NC2=O)cc1 (stereo unspecified)	3%	5%	i	i	?	-2%
CC(C)N(Cc1ccc([N+](=O)[O-])cc1)c1ccccc1	.	.	.	.	20%	.
Cn1c(Cn2cccn2)nnc1C1CC(NC(=O)c2sccc2N)C1 (stereo unspecified)	.	.	.	.	10µM*!	.
CCOCCn1c(=O)n(Cc2c(C)noc2C)c2cc(C(=O)O)cnc21	.	.	.	.	67%	.
Cc1ccc(C(=O)Nc2ccc(Cc3ccncc3)cc2)cc1[N+](=O)[O-]	0%	15%	5.8µM*	?	?	-3%
CS(=O)(=O)c1ccc(C(=O)Nc2c(Cl)cc(NC(=O)c3cnccn3)cc2Cl)cc1	.	.	.	.	-3%	.
CN(C)CCCN1c2ccc([N+](=O)[O-])cc2CCc2cc([N+](=O)[O-])ccc21	2%	27%	i	i	32µM*	-2%
